Assay outcomes as filed in PubChem BioAssay.
C diff growth – blocks growth of Clostridium difficile. Clostridium difficile clinical isolate growth, OD600, 24 h; active compounds read low. growth activity, negative = inhibition, % at 16 µg/mL (by protocol). 86,000 compounds, 0.25% hits. AID 1259249;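 active means mean growth activity at or below -80% and every replicate also at or below -80%; inconclusive means mean at or below -80% but some replicate above -80%; inactive means mean growth activity above -80%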
Pf Dd2 growth – P. falciparum Dd2 growth inhibition; SYBR Green, 72 h; active compounds read low; activity change, % at 10 µM; 94,000 compounds, 2.3% hits; AID 1159554; in the data active means activity change below about -80%; inconclusive means no clear call, values can overlap the other calls
Hits are given with their value; . = inactive; ? = inconclusive; / = no result given. A selection: hits, their analogues and other compounds. The true share with any hit is near 2.4%.

SMILES	C diff growth	Pf Dd2 growth
COc1ccc(S(=O)(=O)Nc2ccc3c(c2)C(=O)N([C@@H](C)CO)C[C@@H](C)[C@@H](CN(C)C(=O)c2ccccc2)OCCCC[C@H](C)O3)cc1	.	.
COc1ccc(S(=O)(=O)Nc2ccc3c(c2)CC(=O)N([C@@H](C)CO)C[C@@H](C)[C@@H](CN(C)S(=O)(=O)c2ccc(C)cc2)O3)cc1	.	.
Cc1ccc(S(=O)(=O)N(C)C[C@H]2Oc3c(NC(=O)C4CCCCC4)cccc3C(=O)N([C@@H](C)CO)C[C@H]2C)cc1	.	.
Cc1noc(C)c1NC(=O)Nc1ccc2c(c1)C(=O)N([C@@H](C)CO)C[C@H](C)[C@@H](CN(C)C)OCCCC[C@@H](C)O2	.	.
C[C@@H]1CN([C@@H](C)CO)C(=O)c2c(c3ccccc3n2C)-c2ccccc2CO[C@H]1CN(C)S(=O)(=O)c1cccc(F)c1	.	.
C[C@@H]1CN([C@@H](C)CO)S(=O)(=O)c2ccc(C#Cc3ccncc3)cc2O[C@@H]1CN(C)S(=O)(=O)c1ccc(F)cc1	.	-83
C[C@@H]1CCCCO[C@@H](CN(C)Cc2ccc(Cl)c(Cl)c2)[C@H](C)CN([C@H](C)CO)C(=O)c2cc(NC(=O)Nc3ccccc3)ccc2O1	.	-83
COc1ccc(S(=O)(=O)Nc2ccc3c(c2)CC(=O)N([C@H](C)CO)C[C@H](C)[C@H](CN(C)S(=O)(=O)c2ccc(Cl)cc2)O3)cc1	.	.
C[C@@H]1CCCCO[C@@H](CN(C)C(=O)Nc2ccc(F)cc2)[C@@H](C)CN([C@H](C)CO)C(=O)c2cc(NC(=O)Nc3ccc4c(c3)OCO4)ccc2O1	.	.
COc1ccc(COC[C@]23Oc4ccccc4[C@H]([C@H]2COC(=O)c2ccc([N+](=O)[O-])cc2)N(C(=O)CC(C)=O)C(=O)N3C)cc1	.	/
O=C(c1ccncc1)N1CC(=O)N2[C@H](C1)[C@@H](c1ccc(-c3cccnc3)cc1)[C@@H]2CO	.	-86
C[C@@H]1CN([C@H](C)CO)C(=O)c2cc(NC(=O)Nc3cccc4ccccc34)ccc2O[C@@H](C)CCCCO[C@H]1CN(C)Cc1ccc2c(c1)OCO2	/	-87
CO[C@@H]1CN(C)C(=O)c2ccc(NC(=O)Nc3ccccc3F)cc2OC[C@@H](C)N(C)C[C@H]1C	.	.
C[C@H]1CCCCO[C@H](CN(C)Cc2ccc3c(c2)OCO3)[C@@H](C)CN([C@@H](C)CO)C(=O)c2cc(NC(=O)Nc3ccc(F)cc3)ccc2O1	.	.
C[C@H]1CN([C@@H](C)CO)C(=O)Cc2cc(NC(=O)Nc3ccc(C(F)(F)F)cc3)ccc2O[C@@H]1CN(C)C(=O)Nc1cccc2ccccc12	.	.
O=C(Nc1ccc(C(F)(F)F)cc1)N1[C@@H]2CNC[C@H]1C2c1ccc(-c2ccc(F)cc2)cc1 (stereo not given in full)	-99	.
C[C@@H]1CCCCO[C@H](CN(C)C(=O)Nc2ccc(C(F)(F)F)cc2)[C@H](C)CN([C@H](C)CO)C(=O)c2cc(NC(=O)Nc3cccc4ccccc34)ccc2O1	.	-87
C[C@H]1CCCCO[C@@H](CN(C)Cc2ccc3c(c2)OCO3)[C@@H](C)CN([C@@H](C)CO)C(=O)c2cc(NC(=O)Nc3cccc4ccccc34)ccc2O1	.	?
C[C@H](CO)N1C[C@H](C)[C@H](CN(C)Cc2ccc(C(=O)Nc3ccccc3N)cc2)Oc2c(NS(=O)(=O)c3ccc(F)cc3)cccc2C1=O	.	-85
COc1ccc(CN(C)C[C@H]2OCCCC[C@H](C)Oc3ccc(NC(=O)Nc4cccc5ccccc45)cc3C(=O)N([C@@H](C)CO)C[C@H]2C)cc1	.	?
C[C@@H]1CN([C@H](C)CO)C(=O)c2cc(NS(=O)(=O)c3ccc(F)cc3)ccc2O[C@H]1CN(C)Cc1ccc(-c2ccccc2)cc1	.	.
COc1ccc2c3c(n(C)c2c1)[C@@H](CO)N(C(=O)Nc1ccc(F)cc1)CC31CCN(C(=O)c2ccc3c(c2)OCO3)CC1	.	.
C[C@H]1CN([C@@H](C)CO)C(=O)c2cccc(NC(=O)C3CCOCC3)c2O[C@@H]1CN(C)Cc1ccc2c(c1)OCO2	.	.
CCS(=O)(=O)N1CC2(C1)CN(S(=O)(=O)c1ccc(C)cc1)[C@@H](CO)c1[nH]c3cc(OC)ccc3c12	.	.
CC(C)CC#Cc1ccc2c(c1)O[C@H](CN(C)C(=O)Cc1ccncc1)[C@@H](C)CN([C@@H](C)CO)S2(=O)=O	.	.
SMILES	C diff growth	Pf Dd2 growth
C[C@@H]1CN([C@H](C)CO)C(=O)Cc2cc(NC(=O)CCCCCC(=O)Nc3ccccc3N)ccc2O[C@H]1CN(C)S(=O)(=O)c1ccc(Cl)cc1	/	.
O=C(Nc1cc(F)ccc1F)N1CCCCN2[C@H](C1)[C@@H](c1ccc(-c3ccccc3)cc1)[C@@H]2CO	.	.
Cc1noc(C)c1NC(=O)Nc1ccc2c(c1)C(=O)N([C@H](C)CO)C[C@H](C)[C@H](CN(C)Cc1ccc3c(c1)OCO3)O2	.	.
O=C(C1CCCC1)N1CC2(C1)[C@H](c1ccccc1)[C@@H](CO)N2CC1CC1	.	.
COc1ccc(S(=O)(=O)Nc2ccc3c(c2)C(=O)N([C@@H](C)CO)C[C@H](C)[C@@H](CN(C)S(C)(=O)=O)O3)cc1	.	.
C[C@@H]1CCCCO[C@@H](CN(C)Cc2ccc(Cl)c(Cl)c2)[C@H](C)CN([C@H](C)CO)C(=O)c2cc(NC(=O)CCC(F)(F)F)ccc2O1	.	-88.0
COc1ccc2c3c([nH]c2c1)[C@@H](CO)N(Cc1cccc(F)c1)CC31CCN(CC2CC2)CC1	.	-80
CCCNC(=O)[C@@H]1[C@@H](CO)[C@@H]2Cn3c(cccc3=O)[C@@H]2N1C(=O)C1CC1	.	.
C[C@@H]1CN([C@@H](C)CO)C(=O)c2cc(NC(=O)Nc3ccccc3)ccc2O[C@@H](C)CCCCO[C@H]1CN(C)S(=O)(=O)c1ccc(Cl)cc1	/	-83
C[C@@H]1CN([C@@H](C)CO)C(=O)c2c(c3ccccc3n2C)-c2ccccc2CO[C@@H]1CN(C)S(=O)(=O)c1cccc(F)c1	.	.
C[C@@H]1CN([C@@H](C)CO)C(=O)Cc2cc(NS(=O)(=O)c3ccc(Cl)cc3)ccc2O[C@H]1CN(C)Cc1ccc(C(=O)Nc2ccccc2N)cc1	.	.
C[C@H]1CN([C@@H](C)CO)S(=O)(=O)c2ccc(C#Cc3cccnc3)cc2O[C@H]1CN(C)CC1CC1	/	.
C[C@@H]1CN([C@H](C)CO)C(=O)c2cc(NC(=O)CCC(F)(F)F)ccc2O[C@@H](C)CCCCO[C@H]1CN(C)Cc1ccc(Cl)c(Cl)c1	.	-83.2
CCCN(C)C[C@H]1Oc2cc(C#Cc3ccccc3OC)ccc2S(=O)(=O)N([C@H](C)CO)C[C@H]1C	.	-81
N#C[C@H]1[C@H](c2ccc(-c3cccnc3)cc2)[C@@H](CO)N1C(=O)C1CCC1	.	.
CCCN1C[C@@H](C)[C@@H](OC)CN(C)C(=O)c2ccc(NS(=O)(=O)c3ccccc3)cc2OC[C@@H]1C	/	.
C[C@H]1CN([C@@H](C)CO)C(=O)c2cccc(NC(=O)c3nc4ccccc4s3)c2O[C@@H]1CN(C)S(=O)(=O)c1ccccc1	.	-81
CCCNC(=O)C[C@@H]1C[C@H]2c3cc(NC(=O)NC4CCCC4)ccc3O[C@H]2[C@H](CO)O1	/	.
CC(=O)N1CC2(C1)[C@H](c1ccc(-c3ccc(C#N)cc3)cc1)[C@@H](CO)N2C(=O)C1CC1	.	.
CCS(=O)(=O)N1CC2(C1)CN(S(=O)(=O)c1cccc(OC)c1)[C@@H](CO)c1[nH]c3cc(OC)ccc3c12	.	-84
COc1cc(CN2C[C@@H]3N[C@H](C2)C3c2ccc(-c3ccccc3C)cc2)cc(OC)c1 (stereo not given in full)	-99	.
CO[C@@H]1CN(C)C(=O)c2ccc(NC(=O)C3CC3)cc2OC[C@@H](C)N(C(=O)C2CCCCC2)C[C@H]1C	.	.
